Laboratory results as given in PubChem BioAssay AID1159580 (chemical genetic matrix, 2015).
Several values for one entry are separate records, joined by “and”; a condition that tells them apart may be missing. Identical values can stand only once. Among all 5,500 compounds or so, about 2,000 (36%) were called active. About 18% were inconclusive and are not listed. No stated cut-off is given here; in the data, active means normalized growth mostly below about 0.91 (no sharp cut-off); inconclusive means no clear call, values can overlap the other calls; inactive means mostly above about 0.92. The list shows a part of the results.

Experiment: chemical genetic growth profiling, strain panel (AID 1159580);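 further: tested at 20 µM; growth read once vehicle control cultures reached saturation at 30 °C; 1 = growth at the plate median or of vehicle wells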
Settings: S. cerevisiae deletion strains, growth OD

Measured: normalized growth

CCC(/C=C/[C@@H](C)[C@H]1CCC2C3CC=C4C[C@@H](O)CC[C@]4(C)C3CC[C@@]21C)C(C)C (some centres undefined)
inactive: locus YAL013W, strain DEP1, stronger effect = lower value 0.999 | locus YAL021C, strain ccr4, stronger effect = lower value 1.02 | locus YAL026C, strain drs2, stronger effect = lower value 0.935 | locus YAL030W, strain snc1, stronger effect = lower value 0.99 | locus YBL061C, strain skt5, stronger effect = lower value 0.997 | locus YBR009C, strain hhf1, stronger effect = lower value 0.972 | locus YBR021W, strain FUR4, stronger effect = lower value 1.04 | locus YBR023C, strain chs3, stronger effect = lower value 0.988 | locus YBR171W, strain sec66, stronger effect = lower value 0.985 | locus YBR229C, strain ROT2, stronger effect = lower value 0.993 | locus YBR231C, strain swc5, stronger effect = lower value 0.988 | locus YBR279W, strain paf1, stronger effect = lower value 0.994 | locus YCL011C, strain gbp2, stronger effect = lower value 0.968 | locus YCL016C, strain dcc1, stronger effect = lower value 1 | locus YCL029C, strain bik1, stronger effect = lower value 1 | locus YCL061C, strain MRC1, stronger effect = lower value 1.01 | locus YCL069W, strain vba3, stronger effect = lower value 0.99 | locus YCR088W, strain abp1, stronger effect = lower value 0.994 | locus YDL005C, strain med2, stronger effect = lower value 0.983 | locus YDL035C, strain GPR1, stronger effect = lower value 1.02 | locus YDL040C, strain nat1, stronger effect = lower value 0.987 | locus YDL074C, strain BRE1, stronger effect = lower value 0.992 | locus YDL101C, strain DUN1, stronger effect = lower value 1.01 | locus YDL185W, strain tfp1, stronger effect = lower value 0.986 | locus YDL192W, strain arf1, stronger effect = lower value 0.986 | locus YDR001C, strain nth1, stronger effect = lower value 0.991 | locus YDR069C, strain doa4, stronger effect = lower value 1.01 | locus YDR101C, strain arx1, stronger effect = lower value 0.987 | locus YDR137W, strain rgp1, stronger effect = lower value 0.931 | locus YDR150W, strain NUM1, stronger effect = lower value 1.02 | locus YDR159W, strain sac3, stronger effect = lower value 0.959 | locus YDR162C, strain NBP2, stronger effect = lower value 1.02 | locus YDR195W, strain ref2 0.963 | locus YDR297W, strain sur2, stronger effect = lower value 0.991 | locus YDR318W, strain mcm21, stronger effect = lower value 0.987 | locus YDR334W, strain swr1, stronger effect = lower value 0.988 | locus YDR335W, strain msn5, stronger effect = lower value 0.982 | locus YDR388W, stronger effect = lower value 0.989 | locus YDR392W, strain spt3, stronger effect = lower value 0.894 | locus YDR502C, strain sam2, stronger effect = lower value 0.992 | locus YEL003W, strain gim4, stronger effect = lower value 0.982 | locus YEL037C, strain rad23, stronger effect = lower value 0.976 | locus YEL061C, strain CIN8 (second series), stronger effect = lower value 0.979 | locus YEL061C, strain CIN8, stronger effect = lower value 0.999 | locus YER015W, strain faa2, stronger effect = lower value 1 | locus YER016W, strain bim1, stronger effect = lower value 0.979 | locus YER110C, stronger effect = lower value 0.995 | locus YER111C, strain swi4, stronger effect = lower value 0.99 | locus YER155C, strain BEM2 (second series), stronger effect = lower value 0.993 | locus YER155C, strain BEM2, stronger effect = lower value 0.986 | locus YER167W, strain BCK2, stronger effect = lower value 0.997 | locus YFR010W, strain ubp6, stronger effect = lower value 0.997 | locus YGL078C, strain dbp3, stronger effect = lower value 0.991 | locus YGL086W, strain mad1, stronger effect = lower value 1.02 | locus YGL167C, strain pmr1, stronger effect = lower value 0.975 | locus YGL173C, strain kem1, stronger effect = lower value 0.983 | locus YGL227W, strain vid30, stronger effect = lower value 0.985 | locus YGL240W, strain doc1, stronger effect = lower value 0.998 | locus YGL248W, strain PDE1, stronger effect = lower value 1 | locus YGL253W, strain hxk2, stronger effect = lower value 0.962 | locus YGR135W, strain pre9, stronger effect = lower value 0.989 | locus YGR252W, strain gcn5, stronger effect = lower value 0.971 | locus YHR013C, strain ard1, stronger effect = lower value 0.957 | locus YHR027C, strain rpn1, stronger effect = lower value 0.996 | locus YHR030C, strain SLT2, stronger effect = lower value 1 and 0.954 | locus YHR079C, strain IRE1 (second series), stronger effect = lower value 0.991 | locus YHR079C, strain IRE1, stronger effect = lower value 0.964 | locus YHR094C, strain hxt1, stronger effect = lower value 0.995 | locus YHR129C, strain ARP1, stronger effect = lower value 0.999 | locus YHR142W, strain chs7, stronger effect = lower value 1.02 | locus YHR200W, strain rpn10, stronger effect = lower value 0.981 | locus YIL066C, strain RNR3, stronger effect = lower value 1 | locus YIL073C, strain SPO22, stronger effect = lower value 1 | locus YIL125W, strain kgd1, stronger effect = lower value 1.02 | locus YIR030C, strain dcg1, stronger effect = lower value 1 | locus YJL092W, strain hpr5, stronger effect = lower value 0.998 | locus YJL095W, strain BCK1 (second series), stronger effect = lower value 0.997 | locus YJL095W, strain BCK1, stronger effect = lower value 1.01 and 0.976 | locus YJL115W, strain asf1, stronger effect = lower value 0.993 | locus YJL129C, strain trk1, stronger effect = lower value 1.01 | locus YJL134W, strain LCB3, stronger effect = lower value 0.997 | locus YJL154C, strain vps35, stronger effect = lower value 0.981 | locus YJL164C, strain tpk1, stronger effect = lower value 1 | locus YJL166W, strain qcr8, stronger effect = lower value 0.981 | locus YJL168C, strain set2, stronger effect = lower value 0.997 | locus YJL187C, strain SWE1 (second series), stronger effect = lower value 1 | locus YJL187C, strain SWE1, stronger effect = lower value 0.993 | locus YJR043C, strain POL32, stronger effect = lower value 1.04 | locus YJR066W, strain TOR1, stronger effect = lower value 0.929 | locus YKL009W, strain mrt4, stronger effect = lower value 1.02 | locus YKL068W, stronger effect = lower value 0.994 | locus YKL085W, strain MDH1 (second series), stronger effect = lower value 0.993 | locus YKL085W, strain MDH1, stronger effect = lower value 0.993 | locus YKL160W, strain elf1, stronger effect = lower value 1.04 | locus YKR001C, strain vps1, stronger effect = lower value 1.02 | locus YKR026C, strain gcn3, stronger effect = lower value 0.984 | locus YKR091W, strain srl3, stronger effect = lower value 0.99 | locus YLL001W, strain dnm1, stronger effect = lower value 1 | locus YLL026W, stronger effect = lower value 1.01 | locus YLL041C, strain sdh2, stronger effect = lower value 1 | locus YLR027C, strain aat2, stronger effect = lower value 0.984 | locus YLR039C, strain RIC1, stronger effect = lower value 0.964 | locus YLR058C, strain SHM2, stronger effect = lower value 0.998 | locus YLR102C, strain apc9, stronger effect = lower value 0.992 | locus YLR113W, strain HOG1, stronger effect = lower value 0.951 | locus YLR221C, strain rsa3, stronger effect = lower value 1 | locus YLR258W, strain gsy2, stronger effect = lower value 0.991 | locus YLR262C, strain YPT6 (second series), stronger effect = lower value 0.917 | locus YLR262C, strain YPT6, stronger effect = lower value 1.01 | locus YLR268W, strain sec22, stronger effect = lower value 0.987 | locus YLR320W, strain mms22, stronger effect = lower value 0.998 | locus YLR330W, strain CHS5, stronger effect = lower value 1 | locus YLR342W, strain FKS1 (second series), stronger effect = lower value 1.05 | locus YLR342W, strain FKS1, stronger effect = lower value 0.986 | locus YLR357W, strain rsc2, stronger effect = lower value 1.03 | locus YLR370C, strain arc18, stronger effect = lower value 0.988 | locus YLR371W, strain rom2, stronger effect = lower value 0.999 | locus YLR384C, strain iki3, stronger effect = lower value 0.982 | locus YLR418C, strain cdc73, stronger effect = lower value 1.03 | locus YML016C, strain PPZ1, stronger effect = lower value 0.991 | locus YML032C, strain rad52, stronger effect = lower value 0.994 | locus YML120C, strain ndi1, stronger effect = lower value 0.99 | locus YML124C, strain tub3, stronger effect = lower value 0.992 | locus YMR058W, strain fet3, stronger effect = lower value 0.984 | locus YMR078C, strain ctf18, stronger effect = lower value 0.987 | locus YMR125W, strain sto1, stronger effect = lower value 0.975 | locus YMR129W, stronger effect = lower value 1 | locus YMR205C, strain PFK2, stronger effect = lower value 0.981 | locus YMR223W, strain ubp8, stronger effect = lower value 0.974 | locus YMR231W, strain pep5, stronger effect = lower value 0.99 | locus YMR263W, strain SAP30, stronger effect = lower value 1.02 | locus YMR307W, strain GAS1, stronger effect = lower value 1.11 | locus YNL067W, strain RPL9B, stronger effect = lower value 1.02 | locus YNL071W, strain lat1, stronger effect = lower value 0.986 | locus YNL128W, strain TEP1, stronger effect = lower value 1 | locus YNL183C, strain NPR1, stronger effect = lower value 0.904 | locus YNL209W, strain ssb2, stronger effect = lower value 0.993 | locus YNL233W, strain BNI4, stronger effect = lower value 1.02 | locus YNL248C, strain rpa49, stronger effect = lower value 0.987 | locus YNL250W, strain rad50, stronger effect = lower value 0.991 | locus YNL271C, strain bni1, stronger effect = lower value 0.99 | locus YNL298W, strain CLA4, stronger effect = lower value 1 | locus YNL307C, strain MCK1, stronger effect = lower value 1.01 | locus YNL322C, strain KRE1 (second series), stronger effect = lower value 0.989 | locus YNL322C, strain KRE1, stronger effect = lower value 0.995 | locus YNR049C, strain mso1, stronger effect = lower value 0.979 | locus YNR052C, strain pop2, stronger effect = lower value 0.983 | locus YOL012C, strain htz1 1.17 | locus YOL147C, strain pex11, stronger effect = lower value 0.992 | locus YOR001W, strain rrp6, stronger effect = lower value 1.01 | locus YOR061W, strain CKA2, stronger effect = lower value 1 | locus YOR069W, strain VPS5, stronger effect = lower value 0.992 | locus YOR070C, strain gyp1, stronger effect = lower value 0.976 | locus YOR080W, strain dia2, stronger effect = lower value 0.989 | locus YOR083W, strain WHI5, stronger effect = lower value 1.05 | locus YOR106W, strain vam3, stronger effect = lower value 0.999 | locus YOR136W, strain idh2, stronger effect = lower value 0.995 | locus YOR144C, strain elg1, stronger effect = lower value 0.987 | locus YOR184W, strain ser1, stronger effect = lower value 1 | locus YOR231W, strain MKK1, stronger effect = lower value 0.984 | locus YOR265W, strain rbl2, stronger effect = lower value 0.989 | locus YOR270C, strain vph1, stronger effect = lower value 0.909 | locus YOR290C, strain snf2, stronger effect = lower value 0.921 | locus YOR316C, strain cot1, stronger effect = lower value 0.989 | locus YPL051W, strain arl3, stronger effect = lower value 1.01 | locus YPL078C, strain atp4, stronger effect = lower value 1.01 | locus YPL106C, strain sse1, stronger effect = lower value 0.996 | locus YPL240C, strain hsp82, stronger effect = lower value 1.02 | locus YPL256C, strain CLN2, stronger effect = lower value 0.962 | locus YPR119W, strain clb2, stronger effect = lower value 0.99 | locus YPR141C, strain kar3, stronger effect = lower value 0.994 | locus YPR163C, strain tif3, stronger effect = lower value 0.997 | locus YPR167C, strain met16, stronger effect = lower value 0.992 | strain wtn01, stronger effect = lower value 0.996
